In PubChem BioAssay (EPA / NIEHS):
Records with an inconclusive call do not appear. The source made the active and inactive calls. How the source made its calls, unless noted: active means hit-call score of the fitted dose curve at least 0.9, where 1 is the maximum; inconclusive means response in the unintended direction; inactive means score below 0.9.

Test: ACEA_AR_agonist_AUC_viability: ACEA Biosciences xCELLigence Real-Time Cell Analysis on Androgen Receptor Agonism for Viability (AID 2283775);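 on AC50: viability read 80 hours after compound addition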
Procedure, shortened: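 Viability endpoint from xCELLigence impedance in 22Rv1 prostate cells at 80 h. Eight-point series, 100 uM maximum final.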

Compound	outcome	AC50
CCC(C)(CCC(C)C)C(=O)O (centres undefined)	inactive	–
Cc1cc(C)c(S(=O)(=O)O)cc1N=Nc1cc(S(=O)(=O)O)c2ccccc2c1O	inactive	–
C[Si](C)(C)O[Si](C)(C)O[Si](C)(C)C	inactive	–
Cc1cc(O)cc(C)c1Cl	–	3.98 µM (active)
C1=CCC=C1	inactive	–
F[B-](F)(F)F	inactive	–

Test: ACEA_AR_antagonist_AUC_viability: ACEA Biosciences xCELLigence Real-Time Cell Analysis on Androgen Receptor Antagonism for Viability (AID 2283776);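 further: 22Rv1 human prostate cancer cells growing on impedance electrode plates; area under impedance growth curve at 80 h after dosing as viability; hits lower the growth signal relative to DMSO meaning cytotoxicity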
Procedure, shortened: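 Viability endpoint from label-free cell-index monitoring: 22Rv1 cultures treated with an eight-point 1:4 dilution series starting at 100 uM final, AUC at 80 h fitted against DMSO.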

Compound	outcome	AC50
CCC(C)(CCC(C)C)C(=O)O (centres undefined)	inactive	–
Cc1cc(C)c(S(=O)(=O)O)cc1N=Nc1cc(S(=O)(=O)O)c2ccccc2c1O	inactive	–
CC1=NN(c2cc(Cl)c(S(=O)(=O)O)cc2Cl)C(=O)C1N=Nc1ccc(S(=O)(=O)O)cc1 (centres undefined)	inactive	–
C[Si](C)(C)O[Si](C)(C)O[Si](C)(C)C	inactive	–
Cc1cc(O)cc(C)c1Cl	–	8.88 µM (active)
Cc1cccnc1	inactive	–
C1=CCC=C1	inactive	–
F[B-](F)(F)F	inactive	–

Test: ACEA_ER_AUC_viability: ACEA Biosciences xCELLigence Real-Time Cell Analysis on Estrogen Receptor Agonism for Viability (AID 2283782);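 further: hit means loss of impedance signal meaning reduced cell growth or viability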
Procedure, shortened: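 Continuous-exposure impedance cell analysis uses T-47D cells in charcoal-stripped serum, eight 1:4 dilutions topping at 100 uM final, biological duplicate. Area under the growth curve at 80 h is fitted against DMSO baseline.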

Compound	outcome	AC50
CCC(C)(CCC(C)C)C(=O)O (centres undefined)	inactive	–
Cc1cc(C)c(S(=O)(=O)O)cc1N=Nc1cc(S(=O)(=O)O)c2ccccc2c1O	inactive	–
Clc1ccccn1	inactive	–
CCCCCCOC(=O)CCCCCCCC(=O)OCCCCCC	–	50 µM (active)
O=C(O)Cc1c[nH]c2ccccc12	inactive	–
CCCCCCCCCCC1CO1 (centres undefined)	–	32.9 µM (active)
NCc1ccccc1	–	50 µM (active)
O=[N+]([O-])c1ccc2nc[nH]c2c1	inactive	–
CC(C)CC(=O)O	inactive	–
Cc1cc(O)cc(C)c1Cl	–	81.1 µM (active)
CC1=C(CC=O)C(C)(C)CCC1	–	64.2 µM (active)
Cc1ccccc1S(N)(=O)=O	inactive	–
C=C(C)C(=O)OCC1CCCO1 (centres undefined)	inactive	–
CC(C)CC(=O)CC(C)CC(C)C (centres undefined)	inactive	–
CCCOCCC	inactive	–
CN(C)CCC(c1ccc(Cl)cc1)c1ccccn1 (centres undefined)	inactive	–
CC/C=C\CC1=C(C)CCC1=O	–	92.5 µM (active)
COC(OC)C(C)c1ccccc1 (centres undefined)	–	20.7 µM (active)
F[B-](F)(F)F	inactive	–
COCCCN	inactive	–
CC1=CCCC(C)(C)C12CCC(C)O2 (centres undefined)	–	60.7 µM (active)
COc1ccccc1OCC(O)CO (centres undefined)	inactive	–
CC=CC(=O)O	inactive	–

Test: CCTE_Harrill_HTTr_Viability_MCF7: CCTE's 6-hour Cell Viability Assessment for the High-Throughput Transcriptomics (HTTr) Platform, in MCF-7 cells cultured in DMEM + 10% fetal bovine serum, Harrill Lab (AID 2284010; active means hit-call score of the fitted dose curve at least 0.9, where 1 is the maximum; inactive means score below 0.9)
Procedure, shortened: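 Eight-point concentration series, six-hour exposure. Propidium iodide exclusion imaged to assess membrane integrity as a cytotoxicity readout; bidirectional fitting was done with DMSO as negative control and activity baseline.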

Compound	outcome	AC50
CCCc1c(OCCCCc2nn[nH]n2)ccc(C(C)=O)c1O	inactive	–
Clc1ccccn1	inactive	–
O=C(O)Cc1c[nH]c2ccccc12	inactive	–
NCc1ccccc1	inactive	–
O=[N+]([O-])c1ccc2nc[nH]c2c1	inactive	–
CC(C)CC(=O)O	inactive	–
Cc1cc(O)cc(C)c1Cl	inactive	–
CC(C)n1c(/C=C/[C@@H](O)C[C@@H](O)CC(=O)O)c(-c2ccc(F)cc2)c2ccccc21	inactive	–
Cc1cccnc1	inactive	–
CN(C)CCC(c1ccc(Cl)cc1)c1ccccn1 (centres undefined)	inactive	–
CN(C)CCCN1c2ccccc2CCc2ccc(Cl)cc21	–	66.7 µM (active)
C[C@H]1C[C@H]2[C@@H]3CCC4=CC(=O)C=C[C@]4(C)[C@@]3(F)[C@@H](O)C[C@]2(C)[C@@]1(O)C(=O)CO	inactive	–
